About 3,200 (25%) of roughly 13,000 compounds showed an effect of 50% or more. The list shows a part of the results.
Each compound was assayed on P. falciparum stage V gametocytes. Details: 48 h, 5 µM; inhibitor.
Set-up: BacTiter-Glo ATP luminescence viability of purified stage V gametocytes in 384-well plates, per cent inhibition versus DMSO

SMILES	% Inhibition [%]
CCCCCC(C)c1cc(O)c2c(c1)OC(C)(C)C=C2C1=CCN(Cc2ccccc2)CC1 (stereo not drawn) [TCMDC-131350]	-56.28
CCc1cc2c(N)nc(N)nc2nc1-c1ccccc1 [TCMDC-131931]	14.27
c1ccc(CCNCc2cccc(-c3ccccc3CNCc3ccc4c(c3)OCO4)c2)nc1 [TCMDC-140068]	70.81
Cc1cccc2nc(-c3ccc(-c4cccc(CNCCCN5CCCC5=O)c4)s3)[nH]c12.O=C(O)C(F)(F)F [TCMDC-132762]	-3.129
c1ccc(Oc2ccc(Nc3ccnc4cc(-c5ccc(CNCCN6CCOCC6)o5)ccc34)cc2)cc1 [TCMDC-138398]	12.11
CCCC(CNC(=O)c1cc2c(Cl)cc(Cl)cc2[nH]1)CNc1cc(=O)c2ccccc2[nH]1 (stereo not shown) [TCMDC-140519]	-10.38
O=C(Nc1ccc(Br)cc1)N(CCN1CCOCC1)CC(O)COCc1ccc(F)cc1 (stereo not shown) [TCMDC-141489]	29.66
CC(=O)Nc1nc(C(=O)Nc2ccc(-c3ccc(-c4nc5ccccc5[nH]4)cc3)cc2)cs1 [TCMDC-137128]	-5.634
COc1ccc(NC(=O)Nc2ccc(C)c(-c3ccc(C(=O)NCCN4CCCC4)cc3)c2)cc1 [TCMDC-134196]	-27.29
O=S(=O)(NCCN1CCCC1)c1ccc(-c2cccc(CNCc3ccc(F)cc3)c2)s1 [TCMDC-132273]	98.81
Cc1[nH]c(C)c(-c2ccc(-c3cccc(Cl)c3)nc2)c(=O)c1Cl [TCMDC-136300]	76.37
CCCCCCCCCc1c(C)[nH]c2ccccc2c1=O [TCMDC-137268]	51.45
CCCC(C)Nc1nc(C)cc(N[C@@H](Cc2ccccc2)C(=O)Nc2ccc(OC)cc2)n1 (stereo partly shown) [TCMDC-134881]	-19.42
CCC(C)(C)c1ccc(N2C(N)=NC(N)=NC2(C)C)cc1 [TCMDC-137919]	8.342
COC(=O)c1cc(C(=O)CN(Cc2ccccc2)C(C)C)ccc1O [TCMDC-131766]	18.13
CC1CCN(Cc2c(O)ccc3c(CN4CCC(C)CC4)c(O)ccc23)CC1 [TCMDC-137584]	-14.01
O=C1CSc2ccc(CNC3CCN(CCc4c(Cl)cnc5ccc(Cl)cc45)CC3)nc2N1 [TCMDC-141959]	32.4
COc1ccc(CN2CCC(N3CC(c4ccccc4)(c4ccccc4)OCC3=O)C2)c(O)c1 (stereo not shown) [TCMDC-136339]	-23.12
CN(N=Cc1ccccc1)C(N)=NCCCC#Cc1cccc(CN2CCCC2)c1 [TCMDC-136886]	99.7
O=C(CN(c1cccc(C(F)(F)F)c1)S(=O)(=O)c1ccc(Cl)cc1)NCCC(c1ccccc1)c1ccccc1 [TCMDC-136712]	5.637
CCCCNC(=O)[C@H](CC1CCCCC1)NC(=O)c1ccc(O)c(-c2ccc(OC)cc2)c1 [TCMDC-140803]	9.095
Cc1[nH]c(-c2ccc(F)cc2)cc1C(=O)NC1CCN(Cc2ccccc2)CC1 [TCMDC-124396]	76.63
COc1ccc(F)cc1-c1cccc(CNC2CCN(CC3Cn4c(=O)ccc5ccc(F)c3c54)CC2)c1 (stereo not shown) [TCMDC-134406]	-45.9
CC(C)NC(C)(C)CN(Cc1ccc(-c2ccc(C(F)(F)F)cc2)cc1)C(=O)Cn1c(CCc2cccc(F)c2F)nc(=O)c2ccccc21 [TCMDC-141084]	71.8
Cc1[nH]c(C)c(-c2ccc(OCc3ccc(F)cc3)cc2)c(=O)c1Cl [TCMDC-132415]	7.51

SMILES	% Inhibition [%]
CN(C)c1ccc2nc(N)nc(N)c2c1Cl [TCMDC-137862]	-17.95
CC1(C)[C@H]2CC[C@@H](CNc3nc(NCCc4cnc[nH]4)nc(NCc4cc(F)ccc4F)n3)[C@@H]1C2 [TCMDC-139317]	-2.684
C=CCn1c(Sc2ccc(C#N)c([N+](=O)[O-])c2)nnc1-c1ccc(Cl)cc1 [TCMDC-135600]	77.78
COc1cc(C=C(C2=NC(=O)CS2)c2nc3cccnc3n2C)ccc1O [TCMDC-135917]	-7.7
Cc1ccc(C(=O)Nc2ccc(OC3CCN(CCC(C)C)C3)c(Cl)c2)cc1 (stereo not drawn) [TCMDC-133983]	31.29
CCN(CC)c1ccc(C(c2ccc(N(CC)CC)cc2)c2cccc([N+](=O)[O-])c2)cc1 [TCMDC-131244]	-3.754
CCCCCNc1nc2nc(N)nc(N)c2nc1-c1ccccc1 [TCMDC-141983]	-14.59
Oc1ccc(CCNc2nc(NCCCOc3ccccc3-c3cccc(C(F)(F)F)c3)nc(N3CCNCC3)n2)cc1 [TCMDC-134134]	10.32
Cc1cccc(Cn2c(C(N)=O)nn(-c3ccc([N+](=O)[O-])cc3C#N)c2=S)c1 [TCMDC-134720]	78.61
Cc1nc(N)nc(N)c1-c1cccc(Cl)c1 [TCMDC-137375]	13.21
CCn1cnc2c(N3CCCC3=O)cc(C(=O)N[C@@H](Cc3ccccc3)[C@H](O)CNC3CCCCC3)cc21 [TCMDC-135231]	-30.5
O=C(O)C(F)(F)F.c1ccc2[nH]c(-c3ccc(-c4ccc(CN5CCN(c6ccncc6)CC5)cc4)cc3)nc2c1 [TCMDC-133830]	15.5
O=C1OC(c2cc3ccccc3n2S(=O)(=O)c2ccccc2)(c2cc3ccccc3n2S(=O)(=O)c2ccccc2)c2ccccc21 [TCMDC-131245]	29.52
CC(C)CCNCc1c(O)ccc2ccccc12 [TCMDC-137596]	6.02
Oc1ccc(CCCNc2nc(NCc3cccc4ccccc34)nc(NC3CCNCC3)n2)cc1 [TCMDC-133392]	57.4
Cc1cccc(C)c1CNc1ccnc2ccccc12 [TCMDC-132169]	-38.56
Oc1ccc(CCNc2nc(NCCCOc3cccc(CN4CCCCC4)c3Cl)nc(N3CCNCC3)n2)cc1 [TCMDC-134045]	-20.8
N#Cc1ccc(N2CCN(Cc3cccc(-c4cccc(-c5nc6cc(F)ccc6[nH]5)c4)c3)CC2)nc1.O=C(O)C(F)(F)F [TCMDC-133109]	-21.69
CCCN(CCC)C(C)CCC(C)Nc1c2ccc(Cl)cc2nc2ccc(OC)cc12 (stereo not drawn) [TCMDC-137516]	50.36
CC(C)c1ccc(CN2CCC(CNC(=O)c3cc(-c4cccc(C(F)(F)F)c4)cs3)C2)cc1 (stereo not shown) [TCMDC-134435]	101.9
CNCc1ccc(-c2ccc3ccnc(N)c3c2)cc1 [TCMDC-136789]	95.61
COCCNCc1ncsc1-c1ccc2c(Nc3cc(O)c(Cl)cc3F)ccnc2c1 [TCMDC-138441]	3.438
COc1cc2nc(Nc3ccc4c(c3)OCCO4)nc(N)c2cc1OC.Cl [TCMDC-131882]	-45.81
CC1(C)N=C(NC(=O)Nc2ccc([N+](=O)[O-])cc2)N=C(N)N1OCc1cccc2ccccc12 [TCMDC-131582]	35.05

Reference: paper PMC4552634, “A New Set of Chemical Starting Points with Plasmodium falciparum Transmission-Blocking Potential for Antimalarial Drug Discovery” (PLoS ONE, 2015)
